TDP1 block – inhibitors of human tyrosyl-DNA phosphodiesterase TDP1 | AID 485290 | recombinant TDP1, AlphaScreen DNA substrate cleavage | Q9NUW8 | Potency, µM (doses to about 130 µM), for the others: at the top dose activity change, negative = inhibition, usual class: inhibitors | 0.28% of 350,000 active; note: nearly all actives have a fitted effect of over 40% in size
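Here, a 5' biotin and 3' phosphotyrosine-FITC DNA oligonucleotide reports Tdp1 activity: intact substrate bridges AlphaScreen beads, while cleavage leaves a 3' phosphate and drops signal. All incubations at room temperature.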
PLK1 PBD block – PLK1 (human) polo-box domain binding inhibition. P53350. Plk1 PBD binding of FITC phosphopeptide, fluorescence polarization. Potency, µM, inactives show max response, negative = inhibition, actives largely listed as inhibitors. 2.8% of 360,000 active. AID 720504; note: series mostly up to about 57 µM; nearly all actives have a fitted effect of over 65% in size
Target sequence (P53350 whole entry, looked up, the tested form may be a part): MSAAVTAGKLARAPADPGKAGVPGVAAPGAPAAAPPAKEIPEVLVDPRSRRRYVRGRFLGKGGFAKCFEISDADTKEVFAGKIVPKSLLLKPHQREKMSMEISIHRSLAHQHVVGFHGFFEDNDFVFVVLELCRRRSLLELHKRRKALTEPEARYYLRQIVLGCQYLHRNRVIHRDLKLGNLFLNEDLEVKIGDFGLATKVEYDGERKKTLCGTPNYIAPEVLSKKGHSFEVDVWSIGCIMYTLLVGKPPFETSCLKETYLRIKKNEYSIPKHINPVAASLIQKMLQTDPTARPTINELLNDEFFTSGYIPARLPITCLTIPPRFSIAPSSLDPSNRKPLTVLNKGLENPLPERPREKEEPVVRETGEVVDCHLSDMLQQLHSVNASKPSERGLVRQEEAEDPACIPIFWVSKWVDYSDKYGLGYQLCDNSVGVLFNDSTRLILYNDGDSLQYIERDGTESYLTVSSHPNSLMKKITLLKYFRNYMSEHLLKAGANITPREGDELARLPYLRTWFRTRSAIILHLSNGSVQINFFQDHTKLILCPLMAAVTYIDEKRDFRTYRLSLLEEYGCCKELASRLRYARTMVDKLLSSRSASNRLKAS
VDR inh – vitamin D3 receptor (human) inhibition. VDR-SRC2-3 peptide fluorescence polarization, 2 h. Potency, µM, without a hit: max response, negative = inhibition, most hits filed as inhibitors. 0.93% of 400,000 active
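Reagent solutions, kept cold and dark, are dispensed first; compounds are then pinned in at 23 nl, plates briefly spun, and incubated 2 h at ambient temperature. Inhibition of VDR–SRC2-3 peptide binding is read by fluorescence polarization.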
GCN5L2 inh – inhibitors of human GCN5L2 histone acetyltransferase | GCN5L2 HAT assay, ThioGlo1 CoA-SH fluorescence | Potency, µM (highest dose often 58.9 µM), inactives show at the top dose activity change, negative = inhibition, usual class: inhibitors | 0.21% of 390,000 active
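Compounds, pin-transferred from DMSO stocks, meet 20nM GCN5L2 for 15 min before the reaction begins with H3(1-25) peptide (75uM) and acetyl-CoA (70uM). Thiol-reactive ThioGlo1 reports CoA release over 20 min at room temperature.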
TDP1 cell CPT – growth inhibition of DT40 Tdp1-/-;hTDP1 cells with camptothecin (screen for TDP1 inhibitors); chicken DT40 Tdp1-/-;hTDP1 cells + 20 nM CPT, ATP luminescence, 48 h; Potency, µM (titrated, usually from 46.2 µM), for inactives: at the highest dose activity change, negative = growth inhibition, hits mostly inhibitors; 12% of 420,000 active; note: nearly all actives have a fitted effect of over 55% in size
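Cell growth measured by CellTiter-Glo luminescence after a minimum 48 h, 37 C compound exposure with 20 nM CPT in Tdp1-knockout DT40 cells stably expressing hTDP1, seeded 400/well; qHTS titration format.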
DT40 TDP1 no CPT – qHTS for Inhibitors of human tyrosyl-DNA phosphodiesterase 1 (TDP1): qHTS in cells in absence of CPT; DT40 Tdp1-/- hTDP1 cells, no CPT, ATP luminescence, 48 h; Potency, µM (titrated, usually from 46.2 µM), for the others: top-dose activity change, negative = growth inhibition, usual class: inhibitors; 15% of 420,000 active; AID 686978, 2013; note: nearly all actives have a fitted effect of over 55% in size
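No-CPT arm: Tdp1-/-;hTDP1 DT40 cells (400/well) plus compounds, incubated ≥48 hr at 37 °C. Readout CellTiter-Glo luminescence.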
Active calls of the source: *; u = inconclusive; x = not tested or not shown; ! = repeats disagree; [ ] = dose if it differs, or a comment. This is a sample that favours compounds with a hit; in the whole collection about 18% have one here. Calls come from the whole dose curve; as a rule, active = well fitted curve in the direction sought with a large enough effect; inconclusive = small, poorly fitted or top-dose-only effect, or another doubt; inactive = no such curve, though single readings can be large; an effect the other way counts as inactive or inconclusive. % is set by controls: 0 for no effect and ±100 for the full control effect; potency is the fitted concentration of half-maximal effect.

SMILES | TDP1 block | PLK1 PBD block | VDR inh | GCN5L2 inh | TDP1 cell CPT | DT40 TDP1 no CPT
O=C(c1ccc2c(=O)n(CCc3ccccc3)c(=O)[nH]c2c1)N1CCN(C(=O)c2ccco2)CC1 | x | x | -9% | x | 13µM* | 11µM*
CCOC(=O)N1CCc2c(sc3c2c(=O)n(CCc2ccccc2)c(=O)n3Cc2cc(C)ccc2C)C1 | -1% | x | -10% | 0% | -6% | -7%
CCn1c(CCNC(=O)c2ccc(C)cc2)nnc1SCc1ccc(Cl)c(Cl)c1 | 3% | -2% | 1% | -3% | 21µM* | 23µM*
N#Cc1c2c(c(-c3ccccc3Cl)[nH]c1=S)CCCC2 | 11% | 17µM* | 3% | -2% | 5% | -7%
CSc1ccc(CCNC(=O)C2CCCN(c3ncnc4c3nc3n4CCCCC3)C2)cc1 (stereo unspecified) | 5% | -21% | 11% | -2% | u | u
CC(C)n1c2ccccc2c2nnc(SCC(=O)Nc3ccccc3C(=O)O)nc21 | -1% | 27µM* | 4% | 1% | u | u
Cc1cc(C)n(CCNC(=O)[C@H]2O[C@@H](n3ccc(=O)[nH]c3=O)[C@H](O)[C@@H]2O)n1 | x | -10% | x | x | 0% | 0%
O=C(COC(=O)c1ccccc1O)NCCCc1ccccc1 | 5% | 30µM* | -7% | -6% | -6% | -22%
Cc1ccc(-n2c(SCC(=O)N3CCCc4ccccc43)nnc2-c2cccnc2)c(C)c1 | 7% | -6% | -6% | -2% | u | 23µM*
CCn1cc(C(=O)N(C)c2cc(C)ccc2C)c2cc(OC)c(OC)cc2c1=O | 3% | x | -7% | -10% | 26µM* | 21µM*
CCN(CC)S(=O)(=O)c1ccc(C)c(NC(=S)Nc2cccc(S(=O)(=O)N3CCCCCC3)c2)c1 | 1% | -21% | -5% | -2% | u | 23µM*
CSCCC(=O)Nc1nc(-c2ccccn2)cs1 | 10% | u | u | -15% | 16µM* | u
COc1ccc(-c2cn3c(n2)sc2cc(C(=O)NCCCN4CCN(C)CC4)ccc23)cc1 | 1% | x | -4% | -6% | 1.2µM* | 1.3µM*
Cc1ccn2c(-c3csc(NCc4ccccc4)n3)c(C)nc2c1 | 12% | -10% | -8% | -6% | u | 15µM*
CCN(CC)C(=O)C1=C(C)N(Cc2ccc(F)cc2)C(=O)C(CC(=O)NCC2CCCCC2)C1 (stereo unspecified) | x | 2% | x | x | u | 21µM*
COc1cc2[nH]c3c(=O)n4c(nc3c2cc1OC)SCCC4 | 3% | 4% | 8% | -19% | u | u
CCC1CN(C(=O)N2CCC(C(=O)N3CCN(c4cccc(C)c4C)CC3)CC2)c2ccccc2O1 (stereo unspecified) | 3% | x | 14% | -12% | 7.3µM* | 5.8µM*
CCc1nc(Nc2ccc(F)c(Cl)c2)c2c3c(sc2n1)CCCC3 | x | x | -17% | -9% | 5.8µM* | 5.8µM*
CCCn1c(SCc2ccccc2)nc2c1c(=O)[nH]c(=O)n2C | 2% | u | u | -7% | u | u
CCOc1ccc(CCN2C(=S)N([C@@H](Cc3ccc(O)cc3)CN3CCCC3CN3C(=S)NC[C@@H]3Cc3ccc(O)cc3)C[C@@H]2CC(C)C)cc1 (stereo partly specified) | x | -1% | 2% | x | u | u
CCCc1cc(=O)[nH]c(SCC(=O)Nc2cc(S(=O)(=O)N(CC)c3ccccc3)ccc2Cl)n1 | 2% | u | 1% | -24% | -20% | u
CCOc1ccccc1CN1CCN(Cc2ccc3cc(F)ccc3n2)CC1CCO (stereo unspecified) | x | -3% | -12% | 2% | u | -16%
COc1ccc(NC(=O)CN2CCN(S(=O)(=O)c3ccc(Cl)cc3)CC2)cc1 | 9% | -3% | 1% | 3% | -29% | u
COc1cc(OC)cc(C(=O)NCC(=O)OCC(=O)NC2CCCc3ccccc32)c1 (stereo unspecified) | 1% | 5% | -13% | -8% | -14% | -18%
O=C(Cn1cc(C(=O)c2cccs2)c2ccccc21)Nc1ccc(Br)cc1 | 3% | x | -20% | -4% | u | 5.8µM*
SMILES | TDP1 block | PLK1 PBD block | VDR inh | GCN5L2 inh | TDP1 cell CPT | DT40 TDP1 no CPT
Cc1ccccc1NC1=NC(C)(C)N=C(N)N1 | 2% | -6% | -4% | -12% | -2% | -6%
C[C@H]1[C@H](c2ccccc2)C[C@@H](C(=O)O)C1(C)C | 0% | 0% | -2% | -5% | 0% | 2%
O=C(Nc1ccccc1)c1nc[nH]c1C(=O)NCCNC(=O)c1[nH]cnc1C(=O)Nc1ccccc1 | -1% | 2% | 3% | -12% | 13µM* | 18µM*
CCOC(=O)c1cn2nc(-c3ccc(OCC)cc3)cc2nc1C1CCN(C(=O)OC(C)(C)C)CC1 | 2% | 0% | -5% | -7% | u | 16µM*
CCN(CC)S(=O)(=O)c1ccc(N2CCOCC2)c(NC(=O)c2cc(C)cc(C)c2)c1 | 6% | -3% | 3% | 11% | 7.3µM* | 18µM*
COc1ccccc1N1CCN(C(=O)C2CCCN(S(=O)(=O)c3ccc4c(c3)oc(=O)n4C)C2)CC1 (stereo unspecified) | 4% | -7% | 1% | -3% | 26µM* | 8.2µM*
Cc1ccccc1-c1noc(CNC(=O)c2ccco2)n1 | 8% | -15% | -22% | -1% | 40% | 6%
Cn1c(N)c(C#N)c(C#N)c1-c1ccccc1 | -3% | -11% | 16% | 1% | -12% | -22%
NC(=O)CC(NSc1ccccc1[N+](=O)[O-])C(=O)O (stereo unspecified) | 9% | 3.8µM* | u | -1% | 16µM* | 18µM*
C#C[C@]1(O)CC[C@H]2[C@@H]3CCC4=CCCC[C@@H]4[C@H]3C(=C)C[C@@]21CC | x | x | 1% | -21% | 3% | -8%
COc1ccc(-c2cc(C(=O)Nc3c(C)nn(Cc4ccc(Cl)cc4)c3C)no2)cc1 | -4% | -6% | -6% | -13% | -30% | u
CCOc1ccc(NC(=O)CSC2=C(C#N)C(c3ccc4c(c3)OCO4)CC(=O)N2)cc1 (stereo unspecified) | -5% | -12% | 11% | 0% | -26% | -27%
CC(=O)Nc1ccc(N(C(=O)CNC(=O)c2cccs2)C(C(=O)NCC2CCCO2)c2ccccc2)cc1 (stereo unspecified) | 6% | -19% | -20% | -1% | 20% | -7%
O=C(O)c1cc(S(=O)(=O)N2CCCc3ccccc32)ccc1Cl | x | 2% | 0% | -7% | -8% | 0%
CC1CCCCC1NC(=O)COC(=O)c1ccc(N(C)C)cc1 (stereo unspecified) | 10% | 3% | 12% | -6% | u | 13µM*
N#Cc1c(Nc2ccccc2)[n+]([O-])c2ccc(Cl)cc2[n+]1[O-] | x | -7% | -20% | x | 6.5µM* | u

Screening results deposited in PubChem by National Center for Advancing Translational Sciences (NCATS).
